# The source made the active and inactive calls.
# Key:
# [1] = tested on: PRMT1 (protein arginine N-methyltransferase 1); assay: small molecules binding arginine methyltransferase PRMT1 – biochemical, small-molecule microarray, 635 nm fluorescence, primary screen (AID 1088); conditions: higher = more signal;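 note: binding of Prmt1 protein to compounds spotted on small-molecule microarray slides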
# [2] = growth effects on S. cerevisiae YJM789 – YJM789 clinical isolate, OD600, 24 h, basal, primary screen (AID 1089); conditions: higher = more signal, called active from +8 up or from −8 down;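 note: growth of clinical yeast isolate S. cerevisiae YJM 789 seeded 1000 cells per well; test concentration not given here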
# [3] = S. pombe growth modifiers, basal conditions – strain 972, OD600, 24 h, no modulator, primary screen (AID 1090);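 note: basal condition with compound alone and no growth modifier present; test concentration not given here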; conditions: S. pombe 972 growth, higher = more signal, called active from +8 up or from −8 down
# [4] = budding yeast growth modifiers under rapamycin – strain BY4716, OD600, 96 h, primary screen (AID 1091); note: test concentration not given here; conditions: S. cerevisiae BY4716 + rapamycin, higher = more signal, called active from +8 up or from −8 down
# [5] = target: Torsin-1A-interacting protein 2 (Homo sapiens) (UniProt Q8NFQ8); assay: small molecules binding lysate-expressed LULL1 – cell lysate, human LULL1 lysate, 635/667 nm fluorescence, primary screen (AID 1092); conditions: small-molecule microarray, hLULL1 lysate binding, 635 nm fluorescence; higher = more signal;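 note: probe is lysate of COS7 cells overexpressing human LULL1; score merges per-feature 667 nm fluorescence with signal-to-noise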
# [6] = optical density change of DRC41 E. coli – strain DRC41, OD650, 24 h, E. coli filamentation project, primary screen (AID 1093);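 note: MC1000 strain lacking acrAB efflux and sulA so SOS filamentation is blocked; test concentration not given here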; conditions: E. coli DRC41 growth, higher = more signal, called active from +8 up or from −8 down
# [7] = probe aLefty2 binding to arrayed compounds – biochemical, biotinylated probe, 635/667 nm fluorescence, primary screen (AID 1094); conditions: small-molecule microarray, higher = more signal;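 note: score merges spot fluorescence near 667 nm with spot signal-to-noise ratio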
# [8] = tested on: Noggin (protein binding on small-molecule microarray); assay: small molecules binding Noggin protein – biochemical, 635/667 nm fluorescence, primary screen (AID 1095); conditions: 635 nm fluorescence, higher = more signal;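 note: score merges 667 nm feature fluorescence with signal to noise over triplicate slides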
# [9] = target: Neurogenic locus notch homolog protein 3 (Homo sapiens) (UniProt Q9UM47); assay: small molecules binding NOTCH3 protein – biochemical, 635/667 nm fluorescence, primary screen (AID 1096); conditions: small-molecule microarray, 635 nm fluorescence, higher = more signal
# [10] = probe aEGFR binding to arrayed compounds – biochemical, biotinylated probe, 635/667 nm fluorescence, primary screen (AID 1097); conditions: small-molecule microarray, higher = more signal;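 note: probe is a biotinylated anti-EGFR antibody binding compounds printed on slides; score combines fluorescence near 667 nm and signal to noise of each spot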
# Sequence of Neurogenic locus notch homolog protein 3 (Homo sapiens) (Q9UM47 whole entry, looked up): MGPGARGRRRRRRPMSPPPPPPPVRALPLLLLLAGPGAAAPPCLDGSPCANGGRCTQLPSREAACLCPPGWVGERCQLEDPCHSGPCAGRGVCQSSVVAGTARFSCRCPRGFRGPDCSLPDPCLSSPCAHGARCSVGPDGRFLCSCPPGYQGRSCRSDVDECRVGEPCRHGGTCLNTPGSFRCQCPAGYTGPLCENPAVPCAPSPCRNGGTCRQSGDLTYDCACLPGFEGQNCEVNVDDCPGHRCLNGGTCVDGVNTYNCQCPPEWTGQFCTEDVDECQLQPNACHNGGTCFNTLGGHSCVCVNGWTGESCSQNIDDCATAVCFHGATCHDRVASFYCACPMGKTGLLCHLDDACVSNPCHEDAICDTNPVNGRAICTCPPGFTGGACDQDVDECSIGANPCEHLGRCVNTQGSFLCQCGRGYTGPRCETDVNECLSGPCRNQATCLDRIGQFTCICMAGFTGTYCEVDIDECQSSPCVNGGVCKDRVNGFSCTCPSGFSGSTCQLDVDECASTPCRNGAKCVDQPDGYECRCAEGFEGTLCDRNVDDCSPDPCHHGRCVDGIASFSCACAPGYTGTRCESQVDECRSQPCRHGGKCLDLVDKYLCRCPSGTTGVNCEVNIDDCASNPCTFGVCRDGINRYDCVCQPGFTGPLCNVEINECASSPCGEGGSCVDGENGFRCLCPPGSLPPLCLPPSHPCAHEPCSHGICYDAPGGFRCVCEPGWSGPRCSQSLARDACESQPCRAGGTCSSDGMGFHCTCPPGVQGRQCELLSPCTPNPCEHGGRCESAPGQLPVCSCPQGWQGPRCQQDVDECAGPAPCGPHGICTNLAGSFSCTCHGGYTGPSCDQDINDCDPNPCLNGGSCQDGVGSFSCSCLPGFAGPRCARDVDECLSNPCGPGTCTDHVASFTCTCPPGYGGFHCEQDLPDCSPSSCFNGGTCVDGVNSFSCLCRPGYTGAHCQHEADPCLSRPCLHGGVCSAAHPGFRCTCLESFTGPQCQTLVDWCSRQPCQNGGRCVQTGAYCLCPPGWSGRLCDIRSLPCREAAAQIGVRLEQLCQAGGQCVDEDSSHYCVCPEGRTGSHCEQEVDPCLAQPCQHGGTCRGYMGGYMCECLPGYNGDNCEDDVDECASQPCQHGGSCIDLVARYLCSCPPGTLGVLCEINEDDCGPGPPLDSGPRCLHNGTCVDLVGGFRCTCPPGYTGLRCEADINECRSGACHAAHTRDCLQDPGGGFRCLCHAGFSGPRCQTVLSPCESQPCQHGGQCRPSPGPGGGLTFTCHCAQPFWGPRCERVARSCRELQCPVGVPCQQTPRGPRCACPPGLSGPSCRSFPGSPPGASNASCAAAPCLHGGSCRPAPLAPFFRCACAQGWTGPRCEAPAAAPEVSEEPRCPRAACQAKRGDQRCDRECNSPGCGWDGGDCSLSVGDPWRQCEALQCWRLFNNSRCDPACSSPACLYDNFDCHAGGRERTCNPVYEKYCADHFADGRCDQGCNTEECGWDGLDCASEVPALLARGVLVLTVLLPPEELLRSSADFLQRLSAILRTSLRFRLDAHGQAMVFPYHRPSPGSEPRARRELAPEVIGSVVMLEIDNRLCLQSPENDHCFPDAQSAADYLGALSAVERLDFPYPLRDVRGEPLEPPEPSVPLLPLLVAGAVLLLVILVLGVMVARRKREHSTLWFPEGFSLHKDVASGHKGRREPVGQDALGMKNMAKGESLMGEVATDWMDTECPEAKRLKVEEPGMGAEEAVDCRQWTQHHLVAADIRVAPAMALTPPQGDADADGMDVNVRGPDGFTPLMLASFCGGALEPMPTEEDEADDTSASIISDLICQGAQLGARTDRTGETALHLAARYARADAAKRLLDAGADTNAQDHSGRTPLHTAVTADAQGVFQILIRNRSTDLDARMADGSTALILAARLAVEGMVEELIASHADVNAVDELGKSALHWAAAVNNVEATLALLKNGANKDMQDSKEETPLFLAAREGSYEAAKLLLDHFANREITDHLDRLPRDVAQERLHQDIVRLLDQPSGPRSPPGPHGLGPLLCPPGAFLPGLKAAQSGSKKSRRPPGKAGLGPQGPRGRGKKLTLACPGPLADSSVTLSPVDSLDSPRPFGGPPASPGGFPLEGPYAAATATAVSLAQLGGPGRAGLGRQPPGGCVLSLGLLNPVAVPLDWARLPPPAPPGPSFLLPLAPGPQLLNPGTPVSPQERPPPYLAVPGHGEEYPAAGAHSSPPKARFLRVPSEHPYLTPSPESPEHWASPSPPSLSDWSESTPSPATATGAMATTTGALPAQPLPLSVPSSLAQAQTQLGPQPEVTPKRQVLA
# Sequence of Torsin-1A-interacting protein 2 (Homo sapiens) (Q8NFQ8 whole entry, looked up): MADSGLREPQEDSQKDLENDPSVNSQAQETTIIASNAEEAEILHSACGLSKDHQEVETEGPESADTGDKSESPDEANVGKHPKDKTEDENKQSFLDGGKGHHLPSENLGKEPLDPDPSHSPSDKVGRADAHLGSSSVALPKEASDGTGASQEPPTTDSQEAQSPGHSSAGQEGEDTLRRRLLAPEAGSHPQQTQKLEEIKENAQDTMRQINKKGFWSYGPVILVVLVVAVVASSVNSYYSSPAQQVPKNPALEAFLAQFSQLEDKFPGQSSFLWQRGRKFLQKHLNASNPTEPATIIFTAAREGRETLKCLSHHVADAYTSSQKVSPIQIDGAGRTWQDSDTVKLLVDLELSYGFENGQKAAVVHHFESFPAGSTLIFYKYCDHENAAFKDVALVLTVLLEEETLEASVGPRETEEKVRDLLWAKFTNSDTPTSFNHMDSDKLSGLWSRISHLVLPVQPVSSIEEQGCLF
SMILES,composite z-score [1],z-score [2],z-score [3],z-score [4],composite z-score [5],z-score [6],composite z-score [7],composite z-score [8],composite z-score [9],composite z-score [10]
CC(CCN1CCCCc2nc(C)c(C)cc21)=NOC(C)CN1CCCc2nc(C)c(C)cc21 (stereo not given),1.52,-1.19 (inactive),-1.06 (inactive),-0.321 (inactive),2.91,0.162 (inactive),0.447,1.07,1.04,0.509
COCCCNC(=O)[C@@]1(CCS(=O)(=O)c2ccccc2)N=C(c2ccc(OCCCO)cc2)O[C@H]1c1ccccc1,1.38,-0.67 (inactive),-0.692 (inactive),-0.757 (inactive),3.43,2.54 (inactive),0.888,0.0483,-0.0936,0.592
Cc1ccc(C2CC=C(C(=O)O)CN2S(=O)(=O)c2ccc(C)cc2)cc1 (stereo not given),0.732,0.0388 (inactive),1.02 (inactive),0.856 (inactive),2.49,-1.16 (inactive),0.0527,0.153,0.984,-0.071
COCCCNC(=O)[C@@]1(Sc2ccc(C)cc2)CC(=O)N(Cc2ccccc2)[C@@H]1c1ccc(CO)cc1I,0.785,-1.69 (inactive),-2.82 (inactive),0.999 (inactive),0.936,0.248 (inactive),0.556,-1.53,-1,0.0097
CCOC(=O)NN=C1C[C@@H](O)[C@@H](O)[C@@H]2[C@@H]3C(=O)N(C[C@@H]4CCCO4)C(=O)[C@@H]3CC[C@@H]12,0.0939,0.822 (inactive),-0.408 (inactive),0.256 (inactive),0.375,0.757 (inactive),-0.0458,0.642,0.697,-0.0681
CCOC(=O)[C@H](Cc1ccccc1)NC(=O)CCC1CC(OC(=O)NCc2ccc3c(c2)OCO3)CC2(CCCC(COC(=O)NCC3CCCCC3)O2)O1 (stereo not given in full),1.55,-0.827 (inactive),0.455 (inactive),-0.38 (inactive),2.62,-0.201 (inactive),-0.157,0.742,1.11,0.0632
CC(=O)OC[C@H]1O[C@H](CCON=C[C@@H](C)[C@H](OCc2ccccc2)C(C)C)C=C[C@@H]1OC(C)=O,1.12,-0.283 (inactive),-0.205 (inactive),-0.3 (inactive),-0.169,-0.608 (inactive),-0.138,0.559,0.226,-0.0093
CC1(C)OCC(C(O)C2=CCCCC2=O)CO1 (stereo not given),1.56,0.209 (inactive),-0.0255 (inactive),0.856 (inactive),0.231,-0.449 (inactive),-0.0478,0.986,1.06,0.0688
COCCCNC(=O)[C@@]1(C)c2ccccc2C(=O)N(Cc2ccc(OC(F)(F)F)cc2)[C@H]1c1ccc(CO)cc1,0.289,-0.0965 (inactive),0.203 (inactive),-0.35 (inactive),-0.0493,0.93 (inactive),0.134,-0.598,-0.519,0.146
COC(=O)C1=CCC(c2cccc(Cl)c2)O1 (stereo not given),0.0357,-1.6 (inactive),-1.54 (inactive),4.34 (inactive),1.82,-0.215 (inactive),-0.043,-0.485,-0.223,-0.106
COc1ccc([Si](C)(C)[C@@H]2[C@@H](CC(=O)N3CCC[C@H]3CO)O[C@]3(C(=O)N(Cc4cccc(N5CCC5=O)c4)c4ccccc43)[C@H]2C)cc1,1.54,-0.569 (inactive),-0.184 (inactive),0.284 (inactive),2.64,0.37 (inactive),-0.0204,1.5,1.15,-0.0953
CC(=O)OC[C@H]1O[C@@H](ON=C[C@@H](C)[C@H](OCc2ccccc2)C(C)C)[C@H](OC(C)=O)[C@@H](OC(C)=O)[C@@H]1OC(C)=O,1.48,0.475 (inactive),0.0572 (inactive),-0.17 (inactive),-1.59,-0.057 (inactive),-0.114,0.605,0.751,0.0359
C[C@H]1CC[C@@H](C(=O)O)N[C@@H]1c1ccc(C#CCN(C)C)cc1,-0.521,1.07 (inactive),-0.509 (inactive),-0.434 (inactive),-0.141,0.657 (inactive),-0.128,0.102,0.498,-0.0564
COC(=O)[C@H](C)NC(=O)CCC1CC(OC(=O)NCc2cccc3ccccc23)CC2(CCCC(COC(=O)NCC3CCCCC3)O2)O1 (stereo not given in full),1.55,-0.0166 (inactive),0.633 (inactive),-0.825 (inactive),3.37,-0.639 (inactive),-0.114,0.918,1.06,0.0278
O=C(NN=C1C[C@@H](O)[C@@H](O)[C@@H]2[C@@H]3C(=O)N(c4cccc(Oc5ccccc5)c4)C(=O)[C@@H]3CC[C@H]12)OCc1ccccc1,-0.425,0.686 (inactive),-0.141 (inactive),-0.669 (inactive),0.415,1.24 (inactive),-0.0812,0.53,0.305,-0.152
CCOC(=O)[C@H](CC(C)C)NC(=O)CCC1CC(OC(=O)NCc2cccc3ccccc23)CC2(CCCC(COC(=O)NCCN3CCOCC3)O2)O1 (stereo not given in full),1.57,-1.26 (inactive),0.557 (inactive),-1.04 (inactive),2.36,-0.737 (inactive),-0.173,0.344,1.11,-0.0828
CCOC(=O)[C@H](CC(C)C)NC(=O)CCC1CC(OC(=O)NCCc2ccc(F)cc2)CC2(CCCC(COC(=O)NCc3ccccc3)O2)O1 (stereo not given in full),1.57,-0.341 (inactive),-0.265 (inactive),0.707 (inactive),2.24,-0.206 (inactive),-0.0778,1.46,0.828,0.0338
C=COC[C@H]1CN2[C@@H](CC[C@@H](C)[C@@H]2c2ccc(Br)cc2)C(=O)O1,1.4,-2.69 (inactive),-4.68 (inactive),-1.52 (inactive),1.99,-0.0786 (inactive),-0.155,0.372,0.521,0.0402
CC(C)=NOCc1cccc(-c2cc(-c3ccccc3)no2)c1,1.27,-0.366 (inactive),-21 (active),-0.442 (inactive),1.18,0.533 (inactive),-0.0375,0.7,0.881,0.161
COc1ccc(OC[C@H]2Cc3c(-c4ccccc4)nc4c(c3CO2)CN(CCOc2ccccc2)CC4)cc1,1.53,-0.721 (inactive),-2.44 (inactive),-0.42 (inactive),1.32,0.258 (inactive),0.0534,0.476,1.1,0.03
CC(C)CON=C1C[C@@H](O)[C@@H](O)[C@@H]2[C@@H]3C(=O)N(C[C@@H]4CCCO4)C(=O)[C@@H]3CC[C@H]12,0.976,-1.04 (inactive),0.042 (inactive),-0.435 (inactive),1.39,0.134 (inactive),-0.234,0.468,0.668,-0.0191
CCN1C(=O)[C@H]2[C@H]3[C@H](O)[C@H](O)CC(=NO[C@@H]4O[C@H](CO)[C@@H](O)[C@H](O)[C@H]4O)[C@@H]3CC[C@H]2C1=O,-0.685,-0.58 (inactive),-0.599 (inactive),-0.849 (inactive),-1.12,0.103 (inactive),-0.132,-0.103,-0.389,-0.19
CC(CCC(=O)OC[C@H]1O[C@H](C#Cc2ccccc2)C=C[C@@H]1Oc1ccc(C)cc1)=NOC[C@@H](O)[C@H]1O[C@@H]2OC(C)(C)O[C@@H]2[C@H]1O,-0.753,0.349 (inactive),-0.0762 (inactive),0.823 (inactive),0.563,0.142 (inactive),-0.352,-0.333,-1.74,-0.342
